miR-122 inh – activators of miR-122 sensor in Huh7 cells; activation, % at 12.5 µM; Huh7 psiCHECK-miR122 Renilla luciferase sensor, 48 h; hit rate 0.14% among 340,000; AID 623901;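 active means mean activation of 30% or more, with every replicate also reaching 30%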;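 further: 0% = median of neutral control wells and 100% = median of positive control wells; higher luciferase signal means stronger suppression of miR-122 activity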
An asterisk follows results filed as active. Shown is part of a subset that was picked to be rich in hits.

SMILES	miR-122 inh
Cc1ccccc1NC(=O)Nc1ccc2c(c1)C(=O)N(C)[C@H]1CC[C@H](CC(=O)NCC3CC3)O[C@H]1CO2	-227.8
COc1ccc(C(=O)Nc2ccc3c(c2)OC[C@@H](C)N(C)C[C@H](C)[C@H](OC)CN(C)C3=O)cc1	-5.4
COC(=O)[C@@H]1Cc2c([nH]c3ccccc23)C(C)(C)N1C(=O)CCl	32.2*
COc1ccc(-c2cnc3c(c2)C(=O)N([C@H](C)CO)C[C@H](C)[C@@H](CN(C)C(=O)Cc2ccccc2)O3)cc1	-8.6
Cc1ccccc1-c1ccc([C@@H]2[C@@H](CO)N3CCCCN(C(=O)Nc4ccc(F)cc4)C[C@@H]23)cc1	30.8*
C[C@H](CO)N1C[C@H](C)[C@@H](CN(C)C(=O)C2CCCCC2)Oc2ncc(-c3ccccc3F)cc2C1=O	1.4
COCC#Cc1ccc2c(c1)O[C@@H](CN(C)C(=O)C1CCOCC1)[C@H](C)CN([C@H](C)CO)S2(=O)=O	-8.6
COC(=O)c1c(N)nc(C)n1-c1ccc(OC)cc1	33.8*
CCC(=O)N(C)C[C@H]1Oc2cc(C#Cc3cccnc3)ccc2S(=O)(=O)N([C@H](C)CO)C[C@@H]1C	-10.2
COC(=O)c1nn(-c2ccccc2)c(Sc2ccc(Cl)cc2)c1/C=N/O	35.6*
CC(=O)NC(c1ccc(C)cc1)c1cc(Cl)c2cccnc2c1O (configuration not stated)	30.8*
C[C@H]1CN([C@@H](C)CO)S(=O)(=O)c2ccc(C#Cc3ccccn3)cc2O[C@H]1CN(C)Cc1cccc(F)c1	0.9
CO[C@@H]1CN(C)C(=O)c2ccc(NC(=O)NC(C)C)cc2OC[C@H](C)NC[C@@H]1C	-56.6
CC(=O)N(C)C[C@@H]1Oc2cc(/C=C/c3ccccc3)ccc2S(=O)(=O)N([C@H](C)CO)C[C@H]1C	-7.8
COc1cccc(C#Cc2ccc3c(c2)O[C@@H](CN(C)C(=O)c2ccccn2)[C@@H](C)CN([C@@H](C)CO)S3(=O)=O)c1	4.7
C[C@@H]1CN([C@H](C)CO)S(=O)(=O)c2ccc(/C=C/c3ccccc3)cc2O[C@H]1CN(C)C(=O)c1ccccc1	-8.5
C[C@H](CO)N1C[C@H](C)[C@@H](CN(C)CC2CCOCC2)Oc2ncc(-c3cncnc3)cc2C1=O	4.0
C[C@@H]1CN([C@H](C)CO)S(=O)(=O)c2ccc(C#C[C@@H](C)O)cc2O[C@@H]1CN(C)C	0.1
C[C@@H]1CN([C@H](C)CO)C(=O)c2cc(-c3ccccc3F)cnc2O[C@H]1CN(C)C(=O)C1CCCCC1	13.2
CCCC#Cc1cnc2c(c1)C(=O)N([C@H](C)CO)C[C@H](C)[C@H](CN(C)Cc1cccnc1)O2	-1.6
COCC(=O)Nc1ccc2c(c1)OC[C@@H](C)NC[C@H](C)[C@H](OC)CN(C)C2=O	-0.9
COCC(=O)N(C)C[C@@H]1Oc2cc(-c3ccccc3)ccc2S(=O)(=O)N([C@H](C)CO)C[C@@H]1C	6.0
Cc1cc(C(=O)Nc2cccc(O)c2)co1	35.7*
CCC(=O)Nc1ccc2c(c1)OC[C@H](C)N(C(=O)c1ccncc1)C[C@@H](C)[C@@H](OC)CN(C)C2=O	1.3
C[C@H](CO)N1C[C@H](C)[C@H](CN(C)C(=O)CC2CC2)Oc2cc(C#CCC3CCCC3)ccc2S1(=O)=O	-6.1
SMILES	miR-122 inh
CCC(=O)N(C)C[C@@H]1Oc2cc(C#C[C@@H](C)O)ccc2S(=O)(=O)N([C@H](C)CO)C[C@H]1C	-5.1
COc1cccc(-c2ccc3c(c2)O[C@@H](CN(C)C(=O)C2CCCCC2)[C@@H](C)CN([C@H](C)CO)S3(=O)=O)c1	-0.4
CC(C)NC(=O)N(C)C[C@H]1Oc2cc(-c3ccccc3)ccc2S(=O)(=O)N([C@@H](C)CO)C[C@H]1C	3.9
CO[C@H]1CN(C)C(=O)c2ccc(NC(=O)Nc3cccc(F)c3)cc2OC[C@@H](C)N(C)C[C@H]1C	-1.6
C[C@H](O)C#Cc1cnc2c(c1)C(=O)N([C@H](C)CO)C[C@H](C)[C@H](CN(C)C(=O)CN(C)C)O2	8.0
CNC[C@@H]1Oc2cc(-c3cccc(F)c3)ccc2S(=O)(=O)N([C@@H](C)CO)C[C@H]1C	3.4
C[C@H]1CN([C@@H](C)CO)C(=O)c2cc(-c3ccc(F)cc3)cnc2O[C@H]1CN(C)Cc1ccc(C(=O)O)cc1	-26.8
C[C@@H]1CN([C@@H](C)CO)S(=O)(=O)c2ccc(Br)cc2O[C@H]1CN(C)S(=O)(=O)c1cccc(F)c1	-1.1
C[C@H](CO)N1C[C@H](C)[C@H](CN(C)C(=O)C2CC2)Oc2cc(C#Cc3cccnc3)ccc2S1(=O)=O	-2.4
CCN1CCN(Cc2ccc(NC(=O)c3cc(NC(=O)c4cc5cccc(OC)c5o4)cc(OC)c3)cc2C(F)(F)F)CC1	31.2*
C[C@H]1CN([C@@H](C)CO)C(=O)c2cc(/C=C/c3ccccc3)cnc2O[C@@H]1CN(C)C(=O)Cc1ccccn1	6.8
C/C=C/c1ccc2c(c1)O[C@@H](CN(C)C(=O)CC1CC1)[C@H](C)CN([C@@H](C)CO)S2(=O)=O	4.6
Cc1ccc(S(=O)(=O)N(C)C[C@@H]2Oc3cc(-c4cccc(F)c4)ccc3S(=O)(=O)N([C@@H](C)CO)C[C@@H]2C)cc1	7.7
CC(C)CC#Cc1cnc2c(c1)C(=O)N([C@H](C)CO)C[C@H](C)[C@@H](CN(C)C(=O)Nc1cc(F)ccc1F)O2	9.8
COc1cccc(-c2cnc3c(c2)C(=O)N([C@H](C)CO)C[C@H](C)[C@H](CN(C)Cc2cccc(C)c2)O3)c1	8.5
Cc1ccc(S(=O)(=O)Nc2cccc3cccnc23)c([N+](=O)[O-])c1	-99.6
CCC(=O)N1C[C@H](C)[C@@H](OC)CN(C)C(=O)c2ccc(NC(=O)C3CCCCC3)cc2OC[C@H]1C	-1.8
CCCC(=O)Nc1ccc2c(c1)C(=O)N(C)C[C@@H](OC)[C@H](C)CN[C@@H](C)CO2	-1.0
C[C@H]1CN([C@@H](C)CO)S(=O)(=O)c2ccc(C#CC3CC3)cc2O[C@H]1CN(C)Cc1ccccn1	1.1
C[C@@H]1CN([C@@H](C)CO)S(=O)(=O)c2ccc(C#CCC3CCCC3)cc2O[C@H]1CN(C)C(=O)c1ccccn1	-3.7
C[C@H]1CN([C@@H](C)CO)C(=O)c2cc(C#Cc3ccccc3F)cnc2O[C@@H]1CN(C)C(=O)C1CCOCC1	-2.5
CN1CCN(c2ccc(Cl)cc2NC(=O)c2ccc(S(=O)(=O)N3CCCCCC3)cc2)CC1	39.6*
Cc1cccc(NC(=O)Nc2ccc3c(c2)C(=O)N(C)[C@@H]2CC[C@@H](CC(=O)NCc4ccccc4Cl)O[C@H]2CO3)c1	55.0*
CCOC(=O)/C(C#N)=C1/C=CN(Cc2ccccc2)C=N1	33.4*
COc1ccc(C(C(=O)NC2CCCCC2)N(C(=O)CCl)c2cccc(Cl)c2)cc1 (configuration not stated)	55.4*
O=C(Nc1ccccc1F)N1CCCCN2[C@@H](CO)[C@@H](c3ccc(C#Cc4ccccc4)cc3)[C@@H]2C1	37.4*
COc1ccc(S(=O)(=O)N(C)C[C@@H]2Oc3cc(-c4cccc(F)c4)ccc3S(=O)(=O)N([C@@H](C)CO)C[C@H]2C)cc1	39.7*
Cc1cc(C(=O)Nc2cccc3c2O[C@H](CN(C)Cc2ccc(C(=O)Nc4ccccc4N)cc2)[C@H](C)CN([C@@H](C)CO)C3=O)n(C)n1	-90.5

High-throughput results as filed in PubChem.
